Hits are enriched below; roughly 2.7% of the tested compounds scored in any of these assays.
SENP6 block = inhibitors of human SENP6 protease; Q9GZR1; Recombinant SENP6 catalytic domain, aminoluciferin luminescence; inhibition, % at 10 µM; hit rate 1.8% among 330,000; AID 2599;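 active = inhibition above about 50% at the single tested dose, limit read from the data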
SENP8 block-1 = blocks human SENP8 cleavage of Nedd8 substrate | recombinant SENP8, Nedd8 substrate fluorescence | inhibition, % at 20 µM | hit rate 0.64% among 360,000 | AID 602440; in the data active = inhibition mostly above about 40%, no sharp cut-off; inactive = mostly below about 27%
Target sequence (Q96LD8 whole entry, looked up): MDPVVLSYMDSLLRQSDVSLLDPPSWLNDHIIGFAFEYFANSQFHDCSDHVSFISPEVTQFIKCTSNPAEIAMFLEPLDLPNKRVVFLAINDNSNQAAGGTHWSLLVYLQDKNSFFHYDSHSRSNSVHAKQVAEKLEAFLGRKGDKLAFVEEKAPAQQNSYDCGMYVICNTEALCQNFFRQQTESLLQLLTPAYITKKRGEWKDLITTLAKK
SENP7 inh = blocks the human protease SENP7 | recombinant SENP7, Z-RLRGG-aminoluciferin luminescence, 40 min | inhibition, % at 5 µM | hit rate 1.5% among 330,000;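 active = inhibition above about 50% at the single test dose, limit read from the data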
Target sequence (Q9BQF6 706-1050 limits assumed): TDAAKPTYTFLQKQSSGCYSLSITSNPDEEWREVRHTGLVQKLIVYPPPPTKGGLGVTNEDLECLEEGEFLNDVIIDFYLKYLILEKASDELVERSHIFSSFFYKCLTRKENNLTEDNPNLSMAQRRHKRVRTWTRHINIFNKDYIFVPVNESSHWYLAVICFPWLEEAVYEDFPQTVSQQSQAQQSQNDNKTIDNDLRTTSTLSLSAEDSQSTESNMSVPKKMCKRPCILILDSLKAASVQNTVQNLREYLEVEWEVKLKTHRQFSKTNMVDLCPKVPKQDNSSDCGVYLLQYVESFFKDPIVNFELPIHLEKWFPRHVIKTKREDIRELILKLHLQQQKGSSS
HSP90 refold inh = inhibitors of HSP90 luciferase refolding in rabbit reticulocyte lysate | luciferase refolding luminescence, 3 h | inhibition, % at 5.6 µM | hit rate 0.91% among 290,000 | AID 1789;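 active = inhibition above the screen-wide mean plus 3 SD, computed separately per campaign, cut at about 16% in these data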;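 note: inhibitors lower the luminescence because luciferase stays unfolded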
SENP8 block-2 = inhibitors of human SENP8 protease; Q96LD8; purified SENP8, Z-RLRGG-aminoluciferin cleavage, luminescence; inhibition, % at 10 µM; hit rate 1.2% among 330,000; AID 2540; in the data active = inhibition above about 50%
HSP90 confirm = HSP90 inhibition, confirmation assay; inhibition, % at 5.9 µM; hit rate 64% among 2,300; AID 1846; shares compounds with HSP90 refold inh; rabbit reticulocyte lysate, luciferase refolding luminescence, 3 h; in the data active = inhibition above about 18%
FLuc counter = blocks native firefly luciferase in HSP90 counter-screen. inhibition, % at 5.9 µM. hit rate 48% among 2,300. purified native firefly luciferase, luminescence. shares compounds with HSP90 refold inh. AID 1847;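 active = inhibition above the mean inhibition of all tested sample wells plus 3 SD, cut at about 10% in these data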
Of the large screens only hits and unclear results are named; the others gave an inactive call (follow-up assays come after a bar, where shown); ! = not active in a repeat.

CN(C(=O)CSc1nc(-c2ccccc2)cn1N)C(c1ccccc1)c1ccccc1	HSP90 refold inh 17.8 | HSP90 confirm inactive | FLuc counter inactive
CCOC(=O)c1csc(COc2ccc(OC)cc2)n1	HSP90 refold inh 20 | HSP90 confirm 52 | FLuc counter inactive
CCOC(=O)NC1Cc2ccccc2C1Sc1ccccn1 (stereo not drawn)	HSP90 refold inh 44 | HSP90 confirm inactive | FLuc counter inactive
Cc1[nH]n(-c2ccccc2)c(=O)c1N=Nc1ccccc1	none
O=[N+]([O-])c1ccc2nc(/C=C/c3ccc(Cl)cc3)[nH]c2c1	HSP90 refold inh 28 | HSP90 confirm inactive | FLuc counter inactive
O=C(c1ccc(N2CCOCC2)cc1)c1cccs1	HSP90 refold inh 18 | HSP90 confirm 42 | FLuc counter 21
COc1ccc(/C=N/NC(=S)Nc2ccccc2[N+](=O)[O-])cc1O	HSP90 refold inh 51 (no result: SENP6 block, SENP7 inh, SENP8 block-2) | HSP90 confirm 53 | FLuc counter 11
CC(C)(C)C1CCC(=NNC(=O)CC(=O)NCc2ccccc2)CC1 (stereo not drawn)	none
COC(=O)[C@@H](c1ccccc1)N(C)S(=O)(=O)c1cccc(S(=O)(=O)N(C)[C@@H](C(=O)OC)c2ccccc2)c1	HSP90 refold inh 22 | HSP90 confirm inactive | FLuc counter inactive
O=C(CN1C(=O)c2ccccc2S1(=O)=O)c1ccccc1Cl	HSP90 refold inh 53 | HSP90 confirm 76 | FLuc counter inactive
C=CCn1c(C)cc(C(=O)Cn2nc(C(=O)O)c3ccccc3c2=O)c1C	HSP90 refold inh 51 | HSP90 confirm 71 | FLuc counter 20
CC(C)(C)C(=O)Nc1cccc(-c2nc3ccccc3c(=O)o2)c1	none
CCC(=O)Nc1ccc2nc(C3CC3)n(Cc3ccc(C(C)(C)C)cc3)c(=O)c2c1	SENP6 block 86, SENP7 inh 91, HSP90 refold inh 22, SENP8 block-2 71 | HSP90 confirm 21 | FLuc counter 17
Cc1cc(C)cc(NC(=O)CCc2ccc(C)o2)c1	none
CCOC(=O)c1c2c3c(cccc3n(C)c1=O)C(=O)c1ccccc1-2	HSP90 refold inh 44 | HSP90 confirm inactive | FLuc counter inactive
CN(CC(=O)Nc1ccc(F)c(F)c1F)C(=O)c1ccc(=O)[nH]c1	none
Brc1ccc(N=Nc2ccc3ccccc3n2)cc1	SENP6 block 97, SENP7 inh 100, HSP90 refold inh 61, SENP8 block-2 96 | HSP90 confirm 95 | FLuc counter 86
O=C1C(c2c(O)[nH]c3ccccc23)=Nc2ccccc21	none
COc1ccc(C(=O)COc2cccc(NC(=O)c3ccco3)c2)cc1	none
COc1ccc(/C=C(/C#N)C(=O)NC2CCCCC2)cc1Br	none
C[n+]1ccccc1/C=C1\Sc2ccccc2N1CCO	HSP90 refold inh 17.5 | HSP90 confirm inactive | FLuc counter inactive
COC(=O)c1ccc(Cn2nc(C)cc2C)cc1	HSP90 refold inh 24 | HSP90 confirm inactive | FLuc counter inactive
N/C(=N\OC(=O)/C=C/c1ccccc1Cl)c1ccncc1	HSP90 refold inh 30.6 | HSP90 confirm inactive | FLuc counter inactive
COc1ccc(-c2ncn(CCC#N)c2[N+](=O)[O-])cc1	none
COc1cc(NC(=O)CCN2CCN(c3ccccc3OC)CC2)cc(OC)c1	none (no result: SENP6 block, SENP7 inh, HSP90 refold inh, SENP8 block-2)
CC1=C(C(=O)OCC(C)C)C(c2ccsc2)NC(=O)N1 (stereo not drawn)	HSP90 refold inh 24 | HSP90 confirm inactive | FLuc counter inactive
FC(F)(F)c1cnc(-n2cc[nH]c2=S)c(Cl)c1	none
CC(C)(C)c1cc(NC(=O)c2cccs2)no1	SENP6 block 89, SENP7 inh 95, HSP90 refold inh 21, SENP8 block-2 88 | HSP90 confirm 36 | FLuc counter 13
Cc1nc(NC(N)=S)sc1C(=O)Nc1ccccc1	HSP90 refold inh 19 | HSP90 confirm 26 | FLuc counter inactive
Cc1cc(NC(=O)c2ccc(NC(=O)c3cccs3)cc2)no1	none
COc1ccc(/C=N/NC(=O)c2ccn[nH]2)cc1Cn1cc([N+](=O)[O-])cn1	none
CCOC(=O)C1(CCCc2ccccc2)CCN(C(=O)CCc2cnn(C)c2)CC1	none
Cc1nc2sc(-c3ccccc3)cc2c(=O)n1N	SENP6 block 94.6, SENP7 inh 98.7, HSP90 refold inh 19.3, SENP8 block-2 96.1 | HSP90 confirm 77.2 | FLuc counter 65.8
Oc1ccccc1-c1n[nH]c(-c2ccccc2O)n1	none (no result: SENP6 block, SENP7 inh, HSP90 refold inh, SENP8 block-2)
COc1ccc(-c2cc(C)no2)cc1S(=O)(=O)N1CCN(c2ccccn2)CC1	none
COC(=O)CCCC1=CC2=CC(=O)C(C)(OC(=O)c3cccs3)C(=O)C2=CN1Cc1ccc2c(c1)OCO2 (stereo not drawn)	none (no result: HSP90 refold inh)
O=C1c2ccccc2-c2nccnc21	none
CCOCC(=O)N1CCN(c2cccc(Cl)c2)CC1	none
O=C(CSc1nc2ccccc2s1)N/N=C/c1ccccc1C(=O)O	HSP90 refold inh 18 | HSP90 confirm inactive | FLuc counter inactive
COc1ccccc1NC(=O)c1ccc(NC(=O)C2CC2)cc1	none (no result: SENP6 block, SENP7 inh, HSP90 refold inh, SENP8 block-2)
COc1ccc(CCNC(=O)Cn2ccc3c(OC)cccc3c2=O)cc1OC	none
CCOCCCNC(=O)c1ccc(NC(=O)C2CCCO2)cc1 (stereo not drawn)	HSP90 refold inh 30 | HSP90 confirm inactive | FLuc counter inactive
CCN(CC)c1ccc(SS(=O)(=O)O)cc1	HSP90 refold inh 25! | HSP90 confirm 69 | FLuc counter inactive
CCSc1nnc(Cc2cc(=O)[nH]c(=O)[nH]2)n1-c1ccc(Cl)cc1	none (no result: HSP90 refold inh)
Cc1ccccc1NC1=C/C(=N\S(=O)(=O)c2cccs2)c2ccccc2C1=O	SENP6 block 86, SENP8 block-1 99, SENP7 inh 89, HSP90 refold inh 35, SENP8 block-2 90 | HSP90 confirm 91 | FLuc counter inactive
CC(C)C(O)(CC#CCN1CCCC1)c1ccccc1 (stereo not drawn)	HSP90 refold inh 59 | HSP90 confirm inactive | FLuc counter inactive
CCOC(=O)c1ccc(NC(=O)Cn2cnc(S(=O)(=O)N3CCCC3)c2)cc1	none
NC(=S)N/N=C/c1coc2ccc(F)cc2c1=O	none
COCCNc1c(-c2ccc(OC)c(OC)c2)nc2ccc(Cl)cn12	HSP90 refold inh 20 | HSP90 confirm inactive | FLuc counter inactive
CCCCc1nc(C(N)=O)c2[nH]c(=O)n(-c3ccc(OC)c(OC)c3)c2n1	none
C=CCn1c(SCC(=O)NCCOC)nnc1-c1cc2c(s1)CCC(CC)C2 (stereo not drawn)	HSP90 refold inh 52 | HSP90 confirm inactive | FLuc counter inactive
O=C(O)c1ccc2nc(CO)[nH]c2c1	HSP90 refold inh 36 | HSP90 confirm 20 | FLuc counter inactive
CSc1nnc(C)c(/C=C/Nc2ccc(F)cc2F)n1	none
Cc1c(C(=O)Nc2ccccc2)cn2c(nc3ccccc32)c1C#N	HSP90 refold inh 35 | HSP90 confirm inactive | FLuc counter inactive
O=C1C(NS(=O)(=O)c2cccs2)=C(N2CCN(Cc3ccccc3)CC2)C(=O)c2ccccc21	none
CCn1ccc(C(=O)NCc2ccc3c(c2)OCO3)n1	none
COc1cc(NC(=O)c2ccc([N+](=O)[O-])o2)ccc1NC(=O)c1cccs1	none

Bioassay records as filed in PubChem BioAssay.
